# Data: ChEMBL document CHEMBL4513216, “Probing the Open Global Health Chemical Diversity Library for Multistage-Active Starting Points for Next-Generation Antimalarials” (ACS Infect Dis, 2020)
# Out of some 68,000 compounds screened, about 2,700 (4%) showed an effect of 50% or more. Many of the other results were omitted from the sample, so strong results are more common in it than they were.
# Test system: Plasmodium berghei
# Assay: Screen against P. berghei liver stage (PbLuc), transformed with Luciferase, at 2uM
# Format: functional, HepG2
# Conditions: tested at 2 uM
row,SMILES,INHIBITION [%]
1,Cc1cc(C)nc(NCCC(=O)NCCn2ccnc2C)n1,28.4
2,COc1cccc2c1CCC2NC(=O)NCc1csc(N(C)C)n1 (configuration not stated),-57.02
3,C=c1ccoc1=C1NN=C(CNCC2CCCN2c2cccnn2)O1 (configuration not stated),-10.6
4,Cc1ccc2c(c1)c(CNC(=O)C1CCN(CC(N)=O)CC1)nn2C,58.53
5,CN(C)c1ccc(C(=O)Nc2ccn(Cc3ccccn3)n2)cn1,-44.17
6,CCOc1ccccc1CNCC1CCN(CC(C)O)CC1 (configuration not stated),21.43
7,O=C(CCO)N1C[C@H]2CN(c3ccccc3)C(=O)[C@H]2C1,54.01
8,COc1cccc(CCC2CCCN(C(C)=O)C2)c1 (configuration not stated),79.21
9,Cc1occc1C(=O)N1Cc2nccn2CC(CN2CCOCC2)C1 (configuration not stated),25.86
10,Cn1ccc(NC(=O)CN2C[C@@H]3CC[C@H]2CN(Cc2ccccn2)C3)n1,52.98
11,O=c1c2sccc2nc2n1CCN(Cc1ccsc1)CC2,63.66
12,N#Cc1ccc(N2CCCN(CCCn3cncn3)CC2)cc1,-27.36
13,C/C(NC(=O)c1cccs1)=C1\C(=O)C[C@@H]2[C@H]1C2(C)C,21.57
14,CC(C)(C)C(=O)N1CCCC1c1nc(O)cc(-c2ccccn2)n1 (configuration not stated),-10.16
15,CC(C)(C)CN1CC(COc2ccccc2)Oc2ccncc2S1(=O)=O (configuration not stated),14.96
16,Cc1cc(CN2C[C@@H]3CC[C@H]2CN(C2Cc4ccccc4C2)C3)on1,17.28
17,O=C1CC[C@H]2CN(Cc3cccnc3)CC[C@H]2N1CCc1c[nH]cn1,50.94
18,CN1[C@H](Cn2cncn2)C[C@@H]2CN(Cc3cccc(C#N)c3)CC[C@@H]21,12.3
19,OC1(CN2CCc3nnc(Cc4cccnc4)n3CC2)CCCNC1 (configuration not stated),34.71
20,Cn1nnc2c1C(COCC1CC1)CN(C(=O)C1=CCCC1)C2 (configuration not stated),22.68
21,CCN(c1ccc(C(=O)N2CCC(C)CC2)cc1)S(=O)(=O)CC,9.63
22,Cc1ccc(N2CCCC(NCCS(C)(=O)=O)C2)nn1 (configuration not stated),52.6
23,CC(=O)N1CCC2(CC1)CCN(S(=O)(=O)c1ccccc1)C2,27.65
24,Cc1nn(C)c(C)c1C(=O)NCc1ccnc(OCC(F)(F)F)c1,11.09
25,C=C/C=c1\c(=C/C)oc2c(NCc3ccccc3)nc(CC)nc12,17.42
26,CCn1cnnc1CNC(=O)N1CCN(c2nccs2)CC1,17.31

row,SMILES,INHIBITION [%]
1,O=C(CCNC(=O)c1ccccc1N1CCOCC1)NC1CCCC1,58.76
2,CNC(=O)[C@H]1C[C@@H]2CCN(CCc3ccccc3)C[C@@H]2O1,21.77
3,COc1ccc(NC(=O)CN2CCS(=O)(=O)CC2)cn1,-9.39
4,CCC(CNC(=O)NCc1cc[nH]n1)N1CCCC1 (configuration not stated),76.6
5,CNC(=O)c1cc(C)nc(C2(C)CCCN2c2cc(C)ncn2)n1 (configuration not stated),-4.78
6,CS(=O)(=O)N1CCO[C@@H]2CN(C(=O)Cc3cccs3)CC[C@@H]2C1,20.87
7,COc1ccc(CN(C)C(=O)NC(C)c2nncn2C)cc1F (configuration not stated),-6.61
8,CCn1ccc(NS(=O)(=O)c2cccc(COC)c2)n1,-85.71
9,COc1cc(C2c3c(n[nH]c3C)N=C3COC(=O)C32)cc(Br)c1O (configuration not stated),37.18
10,CC(=O)N1CCC(c2nn(C)c(=O)n2-c2ccccc2)CC1,64.06
11,CCOc1ccc(NC(=O)N2CCOC(C(N)=O)C2)cc1C (configuration not stated),6.22
12,O=C(CC1CCc2ccccc21)NC1(C(=O)O)CCOCC1 (configuration not stated),0.54
13,CC(C)N(C)S(=O)(=O)N1CCCC1CC(=O)c1cccs1 (configuration not stated),2.71
14,COCCC(C)NS(=O)(=O)c1ccc(C)c(N(C)C)c1 (configuration not stated),52.6
15,Cc1cc(C)n(CC(C)CNC(=O)N(C)Cc2cc(C)on2)n1 (configuration not stated),0.89
16,COc1ccnc(NC(Cc2ccccc2)C(N)=O)n1 (configuration not stated),33.9
17,CO[C@H]1CCN(C(=O)Cc2ccsc2)[C@@H]2CN(CC3CC3)C[C@H]12,22.16
18,O=C1CN(c2ccc(CNC(=O)Nc3nccs3)cc2)CCN1,29.4
19,CCCN1CCN(Cc2cccc(OC)c2)[C@H]2CS(=O)(=O)C[C@H]21,37.76
20,COCCCN1CC2(CCC1=O)CCN(Cc1cc(C)no1)CC2,-7.23
21,Cc1ccc(S(=O)(=O)Nc2ccc(-n3nnn(C)c3=O)cc2)cc1,-2.66
22,O=C(c1ccoc1)N1CCCC2(CCC(=O)N2Cc2ccncc2)C1 (configuration not stated),3.56
23,c1ccc(Cn2cc(CNCC3CCCN3c3cccnn3)cn2)cc1 (configuration not stated),62.46
24,CN1Cc2c(C(=O)Nc3cccnc3)ncn2-c2ccccc2S1(=O)=O,8.85
25,Fc1cnc(N2CCC3(CC2)CN(Cc2cccs2)CCO3)nc1,43.29
26,O=C(N1CCCC1)N1CCC(Nc2ccncn2)CC1,39.44

row,SMILES,INHIBITION [%]
1,Cc1cc(C(=O)N2C[C@@H]3COC[C@]3(CN(C)C)C2)c(C)o1,39.57
2,Cc1nc(C(=O)N(C)[C@@H]2CCC[C@@H](Oc3ccccc3)[C@@H]2O)co1,9.47
3,C[C@H]1C[C@@H]2CCN(Cc3ccccn3)C[C@H]2O1,0.78
4,O=S(=O)(C1CC1)N1CCC2(CN(c3ncccn3)C2)C1,-12.25
5,CN(C(=O)COCc1ccccc1)C1CCN(CC2CCOC2)CC1 (configuration not stated),-11.88
6,COc1ccccc1C(C)CC(=O)N1CCCS1(=O)=O (configuration not stated),-29.82
7,CCS(=O)(=O)c1ncc(CN(C)Cc2ccccc2Cl)n1CCOC,-5.13
8,CC(C)C[C@H](NC(=O)Nc1ccc(F)c(Cl)c1)C(=O)O,-9.89
9,CS(=O)(=O)N1CCC(NCC2(N3CCOCC3)CCCCC2)CC1,7.67
10,CN1C[C@H](O)C[C@H]1c1nc(-c2ccc3c(c2)OCO3)no1,45.22
11,CC(C)CN(CC(O)c1ccc(F)cc1)C(=O)c1cnsn1 (configuration not stated),-36.72
12,O=C(CCc1cccc(Cl)c1)NS(=O)(=O)Cc1ccon1,41.05
13,COc1nccc(C(F)(F)F)c1C(=O)O,-16.59
14,CC(C)COC(=O)N1CCCN(C(C)c2nc(C(C)C)no2)CC1 (configuration not stated),4.49
15,CNC(=O)C1CCN(C(=O)c2cccn2Cc2cccs2)CC1,56.67
16,Cc1ccc(C(CNCc2c[nH]nc2C)N(C)C)cc1 (configuration not stated),30.23
17,CCCN1C[C@@H]2CC[C@H]1CN(Cc1ccc(Cn3cccn3)cc1)C2,75.43
18,O=C(C1CC(c2ccccc2)=NO1)N1CCCCc2ccccc21 (configuration not stated),24.84
19,COc1ccc(CNC(=O)C(NC(=O)Cc2ccccc2)C(C)C)cn1 (configuration not stated),-129.64
20,CCn1cc(CNCCNc2ncc(Cl)cc2Cl)cn1,-30.98
21,Cc1ccc(NC(=O)N(CCO)CCO)c(OCc2ccccc2)c1,68.73
22,O=C(NCc1cc[nH]n1)NC1CCCN(c2ncccn2)C1 (configuration not stated),12.8
23,COc1cccc(-c2noc(C3CCN(Cc4ccccc4F)C3)n2)c1 (configuration not stated),35.56
24,CC(=O)N1CCCN(C(=O)CN(C)c2ccc(Cl)cn2)CC1,12.29
25,CN1CCc2[nH]nc(C(=O)N3CCCC4(CN(C)C(=O)O4)C3)c2C1 (configuration not stated),-15.16
26,CS(=O)(=O)N[C@@H]1CCO[C@]2(CCN(C(=O)c3cscn3)C2)C1,23.1

row,SMILES,INHIBITION [%]
1,c1cnn(CC2CN(Cc3csc(C4CCCCC4)n3)CCO2)c1 (configuration not stated),-43.79
2,CNc1nc(C)cc(NC2CCCN(C3Cc4ccccc4C3)C2)n1 (configuration not stated),58.03
3,O=C(c1c[nH]c(=O)c(Cl)c1)N1CCc2ccccc2C1,-15.11
4,CC(=O)N(C)Cc1cccc(NC(=O)c2cnn(C)c2C)c1,-7.28
5,O=C(N[C@]12CC1CN(C(=O)c1ccco1)C2)c1cccc(F)c1 (some centres not stated),52.36
6,CC(C)c1nnc2n1CCN(C(=O)c1ccc3cc[nH]c3c1)C2,45.92
7,COCCNc1ncc(-c2cccc(OC)c2)c(-c2nccn2C)n1,54.87
8,O=C(Cn1ccnc1)N(CCO)CCSc1ccc(Cl)cc1,56.21
9,CC1CCN(CCNC(=O)c2scnc2Cl)CC1,47.87
10,Cc1occc1C(=O)NCC(O)c1ccc(Cl)s1 (configuration not stated),43.44
11,c1cnc(N2CC3(CCN(Cc4cccnc4)C3)C2)nc1,52.91
12,O=C(Nc1ncc[nH]1)c1cc(-c2cccnc2)n[nH]1,-36.68
13,Cc1ccn(CCC(=O)NCCc2ccco2)n1,-0.14
14,Cc1nc(CN2CCCC(N(C)c3ccc(C#N)cn3)C2)no1 (configuration not stated),-14.71
15,COc1ccc(C2=Nn3c(CCN)nnc3-c3ccccc3C2)cc1,54.73
16,NC(=O)c1cccc(CC2CCN(C(=O)CO)C2)c1 (configuration not stated),-5.6
17,CC(=O)N[C@@H](C)C(=O)NCc1cccnc1Oc1ccccc1F,-66.28
18,CC(C)NC(=O)[C@H]1C[C@@H]2[C@@H](C1)OCCN2Cc1cccs1,29.43
19,CCN(CC)S(=O)(=O)CC(=O)N1CCc2ccc(C)cc21,-13.17
20,O=C(Nc1cnn(CCN2CCOCC2)c1)c1ccccc1O,-12.48
21,CS(=O)(=O)c1cccc(S(=O)(=O)NC(=O)CCC2CCCCC2)c1,-10.29
22,c1cc2occc2c(N2CCCC(c3nncn3C3CC3)C2)n1 (configuration not stated),12.62
23,CS(=O)(=O)NCc1cnc2n1CCN(Cc1cccnc1)CC2,8.36
24,Nc1cccnc1N1CCN(c2ccccc2)CC1,-43.35
